Source: PubChem BioAssay (NCI)
About 83,000 compounds went through this panel and 20% of them were active in at least one assay; those are over-represented in the sample as a whole.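 96-well plates, one dose, 48 hours. Percent growth reported; active if below 10.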 Unmarked numbers belong to inactive results. Activity calls are given as the source filed them.

Key:
Assay in all cases: NCI-60 one-dose screen, 48 h (100 = growth as untreated, 0 = no growth, -100 = all killed)
Conditions in all cases: 10 µM unless noted
[1] = test system: NCI-H23 lung
[2] = test system: NCI-H226 lung
[3] = test system: NCI-H322M lung
[4] = test system: HOP-62 NSCLC
[5] = test system: NCI-H460 lung
[6] = test system: HOP-92 NSCLC
[7] = test system: NCI-H522 lung
[8] = test system: A549/ATCC NSCLC
[9] = test system: 786-0 renal
[10] = test system: COLO 205 colon
[11] = test system: DU-145 prostate
[12] = test system: K-562 leukemia
[13] = test system: MALME-3M melanoma
[14] = test system: MDA-MB-231 breast
[15] = test system: RXF 393 renal
[16] = test system: SF-268 CNS
[17] = test system: SF-295 CNS
[18] = test system: SF-539 CNS
[19] = test system: UACC-257 melanoma
[20] = test system: M14 melanoma

Row | SMILES | growth [1] [%] | growth [2] [%] | growth [3] [%] | growth [4] [%] | growth [5] | growth [6] | growth [7] | growth [8] | growth [9] | growth [10] | growth [11] | growth [12] | growth [13] | growth [14] [%] | growth [15] | growth [16] [%] | growth [17] | growth [18] | growth [19] [%] | growth [20]
1 | CCOc1ccc(NC(=O)c2cc(OC)c(OC)c(OC)c2)cc1 | 45.8 | 68.1 | 52.2 | 56.2 | 17.1% | 44.1% | 42.3% | 46.6% | 32.3% | 11.8% | 54% | 17% | 38.2% | 62.7 | 39.8% | 47.6 | 26.2% | 23.5% | 50.1 | 16.5%
2 | COc1cc(N2C(=O)[C@H](c3ccccc3)C2c2ccc(SC)cc2)cc(OC)c1OC (stereo not given in full) | 16 | 56.1 | 37.7 | 20.7 | 4.99% (active) | -0.302% (active) | -9.45% (active) | 4.39% (active) | 5.94% (active) | -52% (active) | 6.14% (active) | 5.06% (active) | 63.3% | 28 | -4.2% (active) | 25.3 | -6.29% (active) | 8.41% (active) | 33.3 | 5.09% (active)
3 | COc1cc(/C=C/c2cc(/C=C/c3ccc(O)c(OC)c3)n(C(=O)Nc3ccc(F)cc3)n2)ccc1O | 10.7 | 15.9 | 27.3 | 30.2 | 8.35% (active) | -3.45% (active) | -6.04% (active) | 12% | -6.9% (active) | 8.73% (active) | 6.78% (active) | 0.22% (active) | 9.15% (active) | 33.6 | -43.8% (active) | 20.1 | -21.6% (active) | 3.68% (active) | 13.7 | 2.69% (active)
4 | COc1ccc(C2C(C#N)=C(N)Oc3c2sc2c(Br)cccc32)cc1 (stereo not given) | 36.3 | 49.2 | 30 | 23.7 | 12.9% | 47% | -6.29% (active) | 35.5% | 29.6% | 2.31% (active) | 21.4% | 9.39% (active) | 37% | 40.5 | 4.42% (active) | 38.7 | 15.7% | -12.4% (active) | 65.5 | 6.9% (active)
5 | Cc1[nH]c(C(=O)Nc2cccc(OC3CCNCC3)c2)c(Cl)c1Cl | 75.3 | 91.4 | 84.8 | 86.9 | 77% | 22.9% | 99.2% | 68.6% | 63.8% | -35.3% (active) | 88% | 0.0646% (active) | 27.2% | 50.7 | 40.9% | 74.5 | 58.7% | 71.5% | 17.7 | -12.4% (active)
6 | COc1ccc2c(O)c(/C=C3\N=Nc4ccccc43)oc2c1C[C@H]1CCNC[C@H]1F | 46.8 | 60.6 | 73.4 | 53.6 | 29.8% | 38.6% | 46.7% | 34.4% | 57.8% | 0.564% (active) | 51.1% | 37.4% | 42.3% | 47.8 | 59.9% | 77.2 | 66.9% | 57.4% | 52.2 | 28.7%
7 | O=c1ccc2nc(C(F)(F)F)nn(-c3ccccc3)c-2c1 | 67.7 | 77.7 | 99.8 | 69 | 97.3% | 35.2% | -56% (active) | 93% | 22.2% | -70.7% (active) | 40.5% | -35.1% (active) | -41.7% (active) | 61 | -20.5% (active) | 77.4 | 91.9% | 92.8% | 35.6 | 62.1%
8 | CC(=O)N(Cc1ccccc1)c1nc2ccc(O)c(CN(C)C)c2s1 | 96.7 | 90.5 | 103 | 90.6 | 100% | 37.6% | 90.2% | 98.4% | 97.6% | 116% | 108% | 92.5% | 98.1% | 96 | 98.2% | 94.6 | 92.6% | 97.2% | 102 | 104%
